Compounds without any hit were thinned out: in the full panel of roughly 83,000, 20% have a hit.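 The test compound was applied at a single concentration to cells in 96-well plates for 48 hours, and percent growth was recorded.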 Values without a mark were called inactive. The source made the active and inactive calls. How the source made its calls: active means growth percent below 10; inactive means the rest.
Tested on: UO-31 renal
Assay: NCI-60 one-dose screen, 48 h (100 = growth as untreated, 0 = no growth, -100 = all killed)
Conditions: 10 µM unless noted

Compound | growth
CN1CCN(CCCNC(=O)c2c3c(n4ccccc24)C(=O)c2ncccc2C3=O)CC1 | 32.2%
CN1CCN(CC(=O)N(C)c2ccc(N=C(c3ccccc3)c3c(O)[nH]c4ccc([N+](=O)[O-])cc34)cc2)CC1 | 28.8%
CCCCCCCCNc1ncnc2c1ncn2Cc1nnc2c3ccccc3c(Cl)nn12 | 23.6%
CC/C(=C(/c1ccc(Cl)cc1)c1ccc(OCCCN(C)C)cc1)c1ccc(OC)cc1 | 62.5%
CCN(CC)CCCNC(=O)c1c2c(n3ccccc13)C(=O)c1ncccc1C2=O | -19.8% (active)
CCCn1cnc2c(c1=N)C(c1ccc(Cl)cc1)c1sc3c(F)cccc3c1O2 (stereo not given) | 50.5%
Cc1ccc(C23CCC(=O)N2CCc2cncn23)cc1 (stereo not given) | 96.8%
O=C(COc1ccc(/C=C2\Oc3ccccc3C2=O)cc1)Nc1nccs1 | -39.8% (active)
Cc1c(C(=O)C(SC(=S)N2CCOCC2)SC(=S)N2CCOCC2)nnn1-c1ccc([N+](=O)[O-])cc1 | 74.7%
O=[N+]([O-])c1ccc(Oc2cccc3c(Oc4ccc([N+](=O)[O-])cc4[N+](=O)[O-])cccc23)c([N+](=O)[O-])c1 | 72.8%
CN(C)CCOc1ccc(/C(=C(/CCCCCCCCCC[P+](c2ccccc2)(c2ccccc2)c2ccccc2)c2ccccc2)c2ccccc2)cc1 | -90.3% (active)
CC1(C)CC[C@]2(CO)CC[C@]3(C)C(=CC[C@@H]4[C@@]5(C)CCNCC(C)(C)[C@@H]5CC[C@]43C)[C@@H]2C1 | 75.3%
O=c1oc2ccccc2cc1-c1nn(-c2ccccc2)cc1/C=N/Nc1nc(-c2ccccc2)c(N=Nc2ccccc2)s1 | 73.4%
COc1cc(/C=C2\CN(S(=O)(=O)c3ccc(C)cc3)C/C(=C\c3cc(CN4CCCC4)c(O)c(OC)c3)C2=O)cc(CN2CCCC2)c1O | 4.71% (active)
Nc1ccc(Cl)c2c(=O)c3ccccc3[nH]c12 | 65.1%
COC(=O)c1sc(-c2ccc(C)cc2)cc1O | 94.1%
CCOC(=O)CSc1nc2sc3c(c2c(=O)n1-c1ccccc1)CCCCC3 | 84.1%
O=C1NCCS(=O)(=O)/C1=C\C=C\c1cccc(C(F)(F)F)c1 | 26.8%

Compound | growth
COc1cc(/C=C2\C(=O)N(CCOc3cc(O)c4c(=O)cc(-c5ccccc5)oc4c3)c3ccccc32)cc(OC)c1O | 63.5%
CNC1=C([N+](=O)[O-])C(c2ccc(OC)cc2)C(C#N)=C(c2ccc[nH]2)O1 (stereo not given) | 89.3%
COc1cccc2cc(N(C)c3ncnc4ccccc34)ccc12 | 25.4%
Cc1[nH]c(C(=O)Nc2ccc(C(N)=O)cc2OC(C)C)c(Cl)c1Cl | 74.4%
Nc1nc(N)c2c(n1)NC(c1cccc(Nc3ccnc4cc(C(F)(F)F)ccc34)c1)CC(c1ccc(Cl)cc1)=N2 (stereo not given) | 62.7%
COC1=C(OC)C(=O)C(CCCCCCCCCCO)=C(C)C1=O | 70.2%
O=C1c2c(c3c4cccnc4[nH]c3c3ccc4ccccc4c23)C(=O)N1O | 57.6%
CCN1CCN(C(=O)[C@]23CC[C@@H](C)[C@H](C)[C@@H]2C2=CC[C@@H]4[C@@]5(C)C/C(=C/c6ccncc6)C(=O)C(C)(C)[C@@H]5CC[C@@]4(C)[C@]2(C)CC3)CC1 | 9.04% (active)
C=CC(=O)Nc1ccc2ncnc(Nc3cccc(NS(=O)(=O)CCC)c3Cl)c2c1 | 19.2%
COc1ccccc1/C=C/C1=C(C)CCC(c2ccccc2OC)C1C (stereo not given) | 4.1% (active)
CN(C)CCOc1nc2c3cc([N+](=O)[O-])ccc3nn2c2ccccc12 | 23.4%
COc1ccc(-c2nc(SCCC(C)C)nc(N/N=C(/C)c3ccc(N)cc3)c2C#N)cc1 | 69.3%
O=C(c1ccccc1)[C@@H](c1ccccc1)[C@]1(O)C(=O)Nc2ccccc21 | 76.1%
CCOC(=O)C1=C(c2ccccc2)N=C2SC=C(c3cccc([N+](=O)[O-])c3)N2C1c1ccc(O)cc1 (stereo not given) | 91%
Cn1nc(-c2ccc(Cl)cc2)nc2c(=O)n(C)c(=O)nc1-2 | 12.3%
COC1CC(O)C2=C(CC3C(/C(C)=C\CC=C(C)C)CCC3(C)O2)C1=O (stereo not given) | 89.6%
COc1cc(C(=O)/C=C/c2c(-c3cccs3)nc3sc(C)cn23)cc(OC)c1OC | -7.93% (active)

Source: PubChem BioAssay (NCI)
